Screening data from PubChem.
An excerpt weighted towards active compounds, which were near 3.3% of everything screened.
Bead autofluor – compound fluorescence in toxin protease inhibitor counterscreen; compound autofluorescence counterscreen, microsphere flow cytometry; stronger effect = higher value; fluorescence intensity (concentration not given with the values); 360,000 tested, 3.1% active; in the data active = fluorescence intensity above about 16000; inconclusive = no clear call, values can overlap the other calls
BoNT-F LC inh – blocks Botulinum neurotoxin F light chain protease | 360,000 tested, 0.22% active | inhibition, % at 10 µM | Multiplex microsphere protease cleavage assay, flow cytometry; in the data active = inhibition above about 35%, passing the limit was not always enough; inconclusive = no clear call, values can overlap the other calls; also: plate controls were buffer without enzyme for full effect and enzyme alone for no effect
MazF activator – activators of E. coli MazEF toxin-antitoxin RNase; P0AE70; FAM/BHQ RNA-DNA oligo cleavage fluorescence, 5 h; activation, % at 20 µM; 350,000 tested, 0.32% active; AID 504720; in the data active = activation above about 50%
Target sequence (P0AE70 whole entry, looked up): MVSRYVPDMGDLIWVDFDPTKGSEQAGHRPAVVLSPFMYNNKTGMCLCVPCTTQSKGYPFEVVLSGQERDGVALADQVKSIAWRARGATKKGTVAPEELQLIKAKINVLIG
Anthrax LF inh2 – inhibitors of Bacillus anthracis lethal factor protease. P15917. multiplex microsphere protease cleavage assay, LF. inhibition, % at 10 µM. 360,000 tested, 0.12% active; also: plate controls were buffer without enzyme for full effect and enzyme alone for no effect
SSB-PriA inh – K. pneumoniae PriA-SSBct interaction inhibition; AlphaScreen SSBct-PriA binding, biotinylated peptide; inhibition, % at 33 µM; 430,000 tested, 0.6% active; AID 1272365; in the data active = inhibition mostly above about 37%, no sharp cut-off; inactive = mostly below about 20%;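 also: plate controls were negative control peptide for no effect and reference peptide for full effect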
BoNT-A LC inh2 – BoNT A light chain protease inhibition. multiplex microsphere protease substrate cleavage, flow cytometry. inhibition, % at 10 µM. 360,000 tested, 0.17% active; also: plate controls were buffer without enzyme for full effect and enzyme alone for no effect
* = called active by the depositor; ? = inconclusive; / = no result shown; + = active, no number. Rule as the data show it, unless noted: active = inhibition above about 30%; inconclusive = no clear call, values can overlap the other calls; inactive = below that.

SMILES	Bead autofluor	BoNT-F LC inh	MazF activator	Anthrax LF inh2	SSB-PriA inh	BoNT-A LC inh2
O=C(NCc1cccnc1)N(c1ccccc1)c1ccccc1	/	/	/	/	37.0*	/
CCSc1nnc(-c2ccccc2N)c(=O)[nH]1	23571*	-1.2	-5.3	-3.9	-8.9	-0.1
Cc1cc(OCC(=O)O)c2c3c(c(=O)oc2c1)CCCC3	3526	-8.9	1.8	-3.0	-6.0	-0.3
CCOc1cc(CN2CCSCC2)ccc1O	16487*	-3.6	3.7	-2.8	-10.7	-1.6
O=[N+]([O-])c1ccc(Sc2nnnn2-c2ccccc2)c(Cl)c1	9784	3.9	4.7	-1.9	45.1*	1.2
COc1ccccc1C(=O)NCc1ccco1	4247	24.5	5.8	-8.9	-4.3	1.3
CO/N=C/c1ccc(N2CCN(C)CC2)c([N+](=O)[O-])c1	/	/	/	/	+	/
Cn1cnc(S(=O)(=O)NCC2CCN(C(=O)Oc3ccccc3)CC2)c1	/	/	/	/	3.0	/
COc1ccc(S(=O)(=O)N2CCC(C(=O)NCC3CCCO3)CC2)cc1 (centres undefined)	20959*	5.3	-5.5	-0.1	-6.5	6.0
CCO/C(=C/c1sc2ccc(OC)cc2[n+]1CCCS(=O)(=O)[O-])CC	6051	-9.1	-4.6	-8.0	-2.2	-0.4
CCCN1CCCc2cc(CCNC(=O)c3cccc(F)c3)ccc21	/	/	/	/	41.0*	/
Cc1nc2cc(-c3cccs3)[nH]n2c(=O)c1C	17502*	4.8	0.6	-6.7	-4.5	4.4
COc1cccc(C(=O)N/N=c2\oc3c(OC)cccc3cc2C(=O)NCc2ccccc2)c1	2519	-19.0	4.2	0.9	/	-0.6
COc1cnc(-c2ccccn2)nc1Cl	/	/	/	/	39.9	/
COc1ccc(-c2cc(C(=O)NCc3cccnc3)no2)cc1OC	7942	6.7	1.6	2.7	-6.2	0.2
O=C(CSc1nnc(Cc2cccs2)n1Cc1ccco1)Nc1cccc(Cl)c1	22807*	-0.5	9.6	-5.0	-2.1	-0.9
O=C(c1ccccc1Cl)N1CCN(c2ccc(-c3ccccn3)nn2)CC1	/	/	/	/	147.0*	/
CCOC(=O)Nc1ccc2c(c1)C(=O)N(C)c1cc(C)ccc1O2	/	/	/	/	1.0	/
CC(C)CS(=O)(=O)C1CN(C(=O)CCn2cnc3ccccc3c2=O)C1	/	/	/	/	-5.0	/
COc1ccc(-c2c(C#N)c(N)nc3c2c(C)nn3-c2ccc(F)cc2)cc1OC	/	/	/	/	5.0	/
O=C(Nc1ccc2oc(-c3ccncc3)nc2c1)c1ccc2c(c1)OCCO2	3854	1.4	-102.0	-0.7	-5.4	-0.9
c1ccc(-c2nc(-c3ccccn3)c(-c3ccccn3)nc2-c2ccccn2)nc1	/	/	/	/	27.4	/
O=C(CN1CCN(S(=O)(=O)c2ccccc2)CC1)NC(=O)NCc1ccccc1	3866	?	28.1	2.3	-7.5	1.4
Cc1cc(=O)[nH]c(SCCCOc2ccccc2Cl)n1	20446*	-1.1	-4.2	-0.8	-7.8	-1.6
O=C(Nc1ccc(F)cc1)NC1(C(=O)NCc2ccco2)CCCCC1	16458*	-1.9	3.3	-5.6	-3.0	0.4
SMILES	Bead autofluor	BoNT-F LC inh	MazF activator	Anthrax LF inh2	SSB-PriA inh	BoNT-A LC inh2
CCn1c(SCC#N)nc2c(c1=O)C1(CCCC1)Cc1ccccc1-2	24128*	-7.1	-5.3	-0.5	-6.7	-1.7
COc1cc(C=NS(=O)(=O)c2ccc(Br)cc2)cc(Br)c1O	/	/	/	/	-3.0	/
Cc1ccc(NC(=O)c2cc(C)on2)cc1	20978*	4.4	2.6	0.7	-19.5	5.5
CCc1ccc(S(=O)(=O)NC[C@@](C)(O)Cc2ccco2)s1	/	/	/	/	-15.0	/
COc1ccc(OC)c2sc(N(CCCN3CCOCC3)C(=O)c3ccn(C)n3)nc12	/	/	/	/	-7.0	/
COCCNC(=O)CCCCCn1c(=S)[nH]c2ccccc2c1=O	22614*	0.9	-0.1	2.2	-2.5	?
Cc1ccc2[nH]c(=O)oc(=O)c2c1	/	/	/	/	-19.0	/
CC(C)OCCCNC(=O)[C@H]1N2C(=O)c3ccccc3C2SC1(C)C (some centres undefined)	3116	-7.8	4.2	5.9	-1.7	1.0
CC1(C)CC(=O)C2=C(C1)N(c1ccc(F)cc1)C(=O)C2(O)C(F)(F)F (centres undefined)	22420*	-6.6	0.3	-0.5	-3.9	-6.4
O=C(NNC(=O)C1COc2ccccc2O1)c1ccccc1 (centres undefined)	22774*	-3.9	-2.8	-1.9	-7.3	1.0
O=C1CCSC[C@@H](C(=O)NC2CCN(Cc3ccccc3)CC2)N1	/	/	/	/	-9.0	/
